Laboratory results reported in PubChem BioAssay (NCI).
This is part of a sample that, as a whole, favours compounds with a hit. Of some 83,000 tested, about 20% had one in any assay.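 Method: cells in 96-well plates; compound added at one concentration; 48 h incubation; percent growth measured; values under 10 scored active.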 Values without a mark were called inactive. Calls of active or inactive are those of the source.

Assays:
Assay in all cases: NCI-60 one-dose screen, 48 h (100 = growth as untreated, 0 = no growth, -100 = all killed)
Details in all cases: 10 µM unless noted
SK-MEL-2 melanoma = tested on: SK-MEL-2 melanoma
EKVX NSCLC = tested on: EKVX NSCLC
SN12C renal = tested on: SN12C renal
UO-31 renal = tested on: UO-31 renal
TK-10 renal = tested on: TK-10 renal
ACHN renal = tested on: ACHN renal
CAKI-1 renal = tested on: CAKI-1 renal
A498 renal = tested on: A498 renal
CCRF-CEM leukemia = tested on: CCRF-CEM leukemia

Row | SMILES | growth (SK-MEL-2 melanoma) | growth (EKVX NSCLC) | growth (SN12C renal) | growth (UO-31 renal) | growth (TK-10 renal) | growth (ACHN renal) | growth (CAKI-1 renal) | growth (A498 renal) | growth (CCRF-CEM leukemia)
1 | N#Cc1c(-c2cccc(Cl)c2)cc(-c2cccc(F)c2)[nH]c1=O | 102% | 95.1% | 91.1% | 80.7% | 94% | 90.3% | 89.6% | 59.4% | 
2 | COc1ccc(NC(=O)c2nc(-c3cc(OC)c(OC)c(OC)c3)n(-c3cccc4ccccc34)n2)cc1OC | 43.7% | 44.6% | 52.9% | 6.34% (active) | 44.8% | 30.6% | 20.1% | 42.6% | 
3 | CCCCn1c(=O)c2c(nc3n2CCCN3CCc2ccc(OCC(=O)NCCN(CC)CC)cc2)n(CCCC)c1=O | 73.8% | 70.5% | 64.6% | 43.2% | 71.7% | 78.3% | 77.6% | 1.86% (active) | 
4 | CC/C=C/C/C=C/C/C=C/C/C=C/C/C=C/C/C=C/CCC(=O)Nc1ccn([C@@H]2O[C@H](CO)[C@@H](O)C2(F)F)c(=O)n1 | 83.1% | 70% | -2.1% (active) | 3.26% (active) | 67.9% | 6.15% (active) | 12.4% | 16.6% | 
5 | COc1ccccc1NC(=O)N/C(N)=N/c1nc2ccccc2s1 | 48.6% | 53.2% | 37.1% | 52.9% | 59.3% | 42.2% | 36.4% | -10.5% (active) | 
6 | Cc1ccc(Nc2nc(N)nc(CSCC(=O)NN)n2)cc1 | 109% | 102% | 94.6% | 88.2% | 115% | 101% | 89.8% | 77.7% | 
7 | COc1ccc2c(c1)CCCN2c1c2ccccc2nc2ccccc12 | 35.4% | 45% | 39.5% | 29.8% | 48.2% | 24.5% | 27.8% | -4.56% (active) | 
8 | O=C(CC(SCc1ccccc1)c1ccccc1)c1ccccc1 (stereo unspecified) | 120% | 82.4% | 98.8% | 84.7% | 87.3% | 99.6% | 95.8% | 81.8% | 95.9%
9 | CCN(CC)Cc1cccc(C(=O)OC)c1 | 100% | 95.7% | 105% | 103% | 92.5% | 96.6% | 97.2% | 115% | 
10 | O=Cc1c[nH]c2ccc(-c3csc4ccccc34)cc12 | 110% | 55.9% | 75.2% | 42.9% | 60.6% | 63.7% | 39.7% | 43.5% | 
11 | CN(C)c1ccc(-c2cc(-c3ccc(Nc4nc(Nc5ccc(Cl)cc5)nc(Nc5ccc(Cl)cc5)n4)cc3)no2)cc1 | 31.6% | 41.3% | 53.8% | 23.5% | 48.4% | 46.5% | 39.7% | 67.5% | 
12 | Cc1c(O)cc(-c2cnc(N/N=C\c3ccc(Cl)cc3)s2)c(O)c1C | 101% | 64.3% | 87.5% | 75.5% | 120% | 100% | 92% | 103% | 
13 | Cc1cccc(Cc2cnc(NC(=O)c3ccc4nnsc4c3)s2)c1 | 82.7% | 87.4% | 92.9% | 78.5% | 80.9% | 70.3% | 60.2% | 106% | 
14 | Clc1cccc(Cl)c1/C=C/c1cc(/C=C/c2c(Cl)cccc2Cl)[nH]n1 | 32.4% | 42% | 40.4% | 51% | 52.2% | 48.9% | 30.1% | 19% | 
15 | O=C(COc1ccc(/C=C2\Oc3ccccc3C2=O)cc1)c1ccc(Cl)cc1 | 82.7% | 98.8% | 103% | 110% | 120% | 104% | 81.8% | 112% | 
16 | O=C1CC(N2C(=O)/C(=C/C(Cl)=C\c3ccc([N+](=O)[O-])cc3)SC2=S)C(=O)N1c1ccc(O)cc1 (stereo unspecified) | -9.67% (active) | -2.89% (active) | -8.4% (active) | -75.2% (active) | -1.39% (active) | -71.4% (active) | 7.93% (active) | -26.8% (active) | 

Row | SMILES | growth (SK-MEL-2 melanoma) | growth (EKVX NSCLC) | growth (SN12C renal) | growth (UO-31 renal) | growth (TK-10 renal) | growth (ACHN renal) | growth (CAKI-1 renal) | growth (A498 renal) | growth (CCRF-CEM leukemia)
17 | N#CC1=C(c2ccc(Br)cc2)NC(SCC(=O)c2ccc(Br)cc2)NC1=O (stereo unspecified) | 98% | 104% | 109% | 89.9% | 118% | 109% | 97.1% | 80.1% | 
18 | Cc1ccc(C(=O)CSc2nc(-c3ccc(Br)cc3)c(C#N)c(=O)[nH]2)cc1 | 106% | 106% | 99.5% | 88.5% | 103% | 110% | 87.2% | 65.1% | 
19 | Cc1cc(NCc2cc(Nc3ccnc4cc(Cl)ccc34)ccc2F)nc(N2CCOCC2)n1 | 84.6% | 54.3% | 31.4% | -47.8% (active) | -10.4% (active) | -79.5% (active) | 60.3% | 51.7% | 
20 | COc1nc(N(C)O)nc(N(C)O)n1 | 70.9% | 31.2% | 42.5% | 36.9% | 32.5% | 11.2% | 36.3% | 76.7% | 
21 | CCCCCS(=O)(=O)Nc1ccc(C(=O)O)cc1 | 93% | 100% | 101% | 97.9% | 92.1% | 104% | 102% | 104% | 
22 | C[n+]1cccc(CC(=O)NO)c1 | 100% | 102% | 94.7% | 97.3% | 94.8% | 98.4% | 104% | 115% | 
23 | O=c1c2c3c(sc2nc(N/N=C/c2ccc(Br)cc2)n1Cc1ccccc1)CCCC3 | 102% | 74.1% | 78.3% | 62.3% | 85.5% | 87.1% | 62% | 78.4% | 
24 | COc1cc2c(cc1-c1c(C)noc1C)ncc1nc(C3CCC(F)(F)CC3)n(C3CCC(OC(F)F)CC3)c12 (stereo unspecified) | 46% | 53.9% | 76.6% | 18.2% | 41.3% | 66.2% | 52.1% | 61.2% | 
25 | CCN(CC)CCN1CC(O)=C(c2nc(-c3ccc(Cl)cc3)cs2)C1=N | 100% | 82.8% | 64.5% | -24.7% (active) | 89.2% | 42.5% | 43.2% | 56.5% | 
26 | O=c1ssc(Cl)c1-c1ccccc1 | 155% | 94.9% | 93.9% | 74.6% | 126% | 104% | 90.5% | 108% | 
27 | Cc1cc(NCc2cc(Nc3ccnc4cc(Cl)ccc34)ccc2F)nc(N2CCN(C)CC2)n1 | -70.7% (active) | 31% | 36.8% | -8.37% (active) | -16% (active) | 5.12% (active) | 61.8% | -26.8% (active) | -13.5% (active)
28 | CNC(=O)c1cc(Oc2cccc3nc(Nc4ccc(F)c(Cl)c4)ccc23)ccn1 | 90.8% | 69.5% | 60.4% | 68.7% | 52.9% | 75.3% | 97% | 60.4% | 
29 | Cc1ccccc1NC(=O)N/C(N)=N/c1nc(-c2cccc([N+](=O)[O-])c2)cs1 | 37.3% | 49.3% | 54.8% | 58.1% | 101% | 53.7% | 26.4% | -3.64% (active) | 
30 | S=C(Cc1ccc2c(c1)CCCC2)N1CCOCC1 | 87.1% | 97.5% | 101% | 92.2% | 106% | 101% | 102% | 101% | 
31 | C[n+]1cc2c3c(ccc2c2ccc4cc5c(cc4c21)OCO5)OCO3 | -77.4% (active) | -74% (active) | -53.4% (active) | -94.6% (active) | -95.4% (active) | -92.2% (active) | -29.9% (active) | -64.1% (active) | 11.8%
